Experiment [1] has as its system bovine Histamine 1 Receptor (H1), gene 281231. The experiment can be described thus: NVS_GPCR_bH1: NovaScreen (NVS) G Protein-Coupled Receptor Assay for bovine Histamine 1 Receptor (H1) (AID 2283246). As to the method:
(§1) NVS_GPCR_bH1 is a biochemical, single-readout assay that uses extracted gene-proteins from Bovine cerebellar membranes in a tissue-based cell-free assay. Measurements were taken 1 hour after chemical dosing in a 48-well plate.NVS_GPCR_bH1 is one of one assay component(s) measured or calculated from the NVS_GPCR_bH1 assay. It is designed to make measurements of radioligand binding, a form of binding reporter, as detected with scintillation counting signals by Filter-based radiodetection technology.Data from the assay component NVS_GPCR_bH1 was analyzed into 1 assay endpoint. This assay endpoint, NVS_GPCR_bH1, was analyzed in the positive analysis fitting direction relative to DMSO as the negative control and baseline of activity. Using a type of binding reporter, loss-of-signal activity can be used to understand changes in the binding as they relate to the gene HRH1. Furthermore, this assay endpoint can be referred to as a primary readout, because the performed assay has only produced 1 assay endpoint. To generalize the intended target to other relatable targets, this assay endpoint is annotated to the gpcr intended target family, where the subfamily is rhodopsin-like receptor.
Binding assays used specific radioligands (tritiated, iodinated) with non-radioactive competitive displacement ligands in agonist or antagonist protocols (as indicated) and various reference compounds and inhibitors to titrate specific binding to receptors and transporters. Most enzyme assays (CYPs, kinases, phosphatases, proteases, HDACs) used recombinant protein and specific substrates (fluorescence mostly, some colorimetric and radioactive) and inhibitors, followed by a biochemical separation of substrate and product. All assays for the biochemical HTS were initially run in duplicate at a single concentration (10 uM for CYP450 assays and 25 uM for all others). […]

Experiment [2] concerns the target guinea pig Opioid, Kappa 1 Receptor (OpiateK), OPRK1 (gene 100135587) (UniProt P41144). Put plainly: NVS_GPCR_gOpiateK: NovaScreen (NVS) G Protein-Coupled Receptor Assay for guinea pig Opioid, Kappa 1 Receptor (OpiateK) (AID 2283252).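 Further: radioligand displacement from kappa opioid receptor in guinea pig cerebellar membranes; active means reduced radioligand binding relative to DMSO.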 The gist of the method:
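Radioligand competition binding using guinea pig cerebellum membrane fraction; 2 h exposure; filter radiodetection. Single concentration 25 uM (duplicate), follow-up concentration-response for actives.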

Experiment [3] deals with human Adenosine A1 Receptor (AdoRA1), ADORA1 (gene 134) (UniProt P30542). The experiment can be described thus: NVS_GPCR_hAdoRA1: NovaScreen (NVS) G Protein-Coupled Receptor Assay for human Adenosine A1 Receptor (AdoRA1) (AID 2283254). An outline of the steps:
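Radioligand binding was run on human cortical membranes, cell-free, with filter-based scintillation counting 1 h after dosing. The primary screen was duplicate at 25 uM, followed by concentration series. Signal loss versus DMSO was fitted positive-direction.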

The target of experiment [4] is Adenosine receptor A1 (Bos taurus) (UniProt P28190). Put plainly: NVS_GPCR_bAdoR_NonSelective: NovaScreen (NVS) G Protein-Coupled Receptor Assay for bovine Adenosine Receptor (AdoR), Non-selective Binding (AID 2283244). An outline of the steps:
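Cell-free binding with membranes from bovine striatum: radioligand displaced by test chemical, read after 1 h by filtration and scintillation. Single-point 25 uM duplicate primary, 50 uM top concentration in follow-up curves, DMSO baseline.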

Experiment [5] can be described thus: NVS_GPCR_bNPY_NonSelective: NovaScreen (NVS) G Protein-Coupled Receptor Assay for bovine Neuropeptide Y (NPY) Receptor, Non-selective Binding (AID 2283245). The gist of the method: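 Displacement of radioligand from bovine hippocampal membrane receptors, read by filtration and scintillation counting after 1 hour. Concentration-response to a top of 50 uM followed a 25 uM duplicate primary screen. Loss of signal versus DMSO.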

In experiment [6] the target is human Serotonin, 5-Hydroxytryptamine Receptor 7 (5HT7), HTR7 (gene 3363) (UniProt P34969). The experiment can be described thus: NVS_GPCR_h5HT7: NovaScreen (NVS) G Protein-Coupled Receptor Assay for human Serotonin, 5-Hydroxytryptamine Receptor 7 (5HT7) (AID 2283255).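 Further: hits reduce specific radioligand binding relative to DMSO.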 As to the method: as §1, with “NVS_GPCR_h5HT7” for “NVS_GPCR_bH1”, “CHO” for “Bovine cerebellar membranes”, “a” for “a tissue-based”, “96-well plate.NVS_GPCR_h5HT7” for “48-well plate.NVS_GPCR_bH1”, “NVS_GPCR_h5HT7,” for “NVS_GPCR_bH1,”, “HTR7.” for “HRH1.”
Binding assays used specific radioligands (tritiated, iodinated) with non-radioactive competitive displacement ligands in agonist or antagonist protocols (as indicated) and various reference compounds and inhibitors to titrate specific binding to receptors and transporters. Most enzyme assays (CYPs, kinases, phosphatases, proteases, HDACs) used recombinant protein and specific substrates (fluorescence mostly, some colorimetric and radioactive) and inhibitors, followed by a biochemical separation of substrate and product. All assays for the biochemical HTS were initially run in duplicate at a single concentration (10 uM for CYP450 assays and 25 uM for all others). […] Each assay was run with positive and negative controls, and concurrent controls on every plate. The follow-up (secondary) screen tested active chemical-pairs in concentration series, as well as a few additional assays not tested in the primary screen, some selected negative inactives, and several cases re-run in the concentration series for confirmatory purposes.

For experiment [7], the system named is guinea pig Leukotriene B4 Receptor (LTB4), gene 100379538. The experiment can be described thus: NVS_GPCR_gLTB4: NovaScreen (NVS) G Protein-Coupled Receptor Assay for guinea pig Leukotriene B4 Receptor (LTB4) (AID 2283247). Here is the method:
as §1, with “NVS_GPCR_gLTB4” for “NVS_GPCR_bH1”, “Guinea pig spleen” for “Bovine cerebellar”, “2 hours” for “1 hour”, “plate.NVS_GPCR_gLTB4” for “plate.NVS_GPCR_bH1”, “NVS_GPCR_gLTB4,” for “NVS_GPCR_bH1,”, “Ltb4r.” for “HRH1.”
Binding assays used specific radioligands (tritiated, iodinated) with non-radioactive competitive displacement ligands in agonist or antagonist protocols (as indicated) and various reference compounds and inhibitors to titrate specific binding to receptors and transporters. Most enzyme assays (CYPs, kinases, phosphatases, proteases, HDACs) used recombinant protein and specific substrates (fluorescence mostly, some colorimetric and radioactive) and inhibitors, followed by a biochemical separation of substrate and product. All assays for the biochemical HTS were initially run in duplicate at a single concentration (10 uM for CYP450 assays and 25 uM for all others). Assay-chemical combinations meeting a pre-defined threshold (e.g., 30% inhibition and other criteria defined below) were then run in singleton concentration-response format with maximum concentration of 20 uM for CYPs and 50 uM for all others. Each assay was run with positive and negative controls, and concurrent controls on every plate. The follow-up (secondary) screen tested active chemical-pairs in concentration series, as well as a few additional assays not tested in the primary screen, some selected negative inactives, and several cases re-run in the concentration series for confirmatory purposes.

Experiment [8] has as its target human Serotonin, 5-Hydroxytryptamine Receptor 6 (5HT6), HTR6 (gene 3362) (UniProt P50406). The experiment can be described thus: NVS_GPCR_h5HT6: NovaScreen (NVS) G Protein-Coupled Receptor Assay for human Serotonin, 5-Hydroxytryptamine Receptor 6 (5HT6) (AID 2283253). The gist of the method: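 Filter scintillation counting of radioligand displacement from HEK293-expressed 5HT6, 1 hour post-dose, with loss of signal relative to DMSO. Single 25 uM duplicates first, with concentration series for confirmation.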

The target of experiment [9] is human Adenosine A2a Receptor (AdoRA2a), ADORA2A (gene 135) (UniProt P29274). The experiment can be described thus: NVS_GPCR_hAdoRA2a: NovaScreen (NVS) G Protein-Coupled Receptor Assay for human Adenosine A2a Receptor (AdoRA2a) (AID 2283256). The gist of the method:
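Compounds screened in duplicate at 25 uM, with actives followed up in concentration series, for displacement of a radioligand from HEK293-derived receptor protein. Bound counts read by filter scintillation at 1.5 hours, DMSO as baseline.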

Records with an inconclusive call do not appear. The source made the active and inactive calls. How the source made its calls: active means hit-call score of the fitted dose curve at least 0.9, where 1 is the maximum; inconclusive means response in the unintended direction; inactive means score below 0.9.

Drawing on PubChem BioAssay (EPA / NIEHS), this text covers outcome and AC50 for 14 molecules.

Sequence of Adenosine receptor A1 (Bos taurus) (P28190 whole entry, looked up): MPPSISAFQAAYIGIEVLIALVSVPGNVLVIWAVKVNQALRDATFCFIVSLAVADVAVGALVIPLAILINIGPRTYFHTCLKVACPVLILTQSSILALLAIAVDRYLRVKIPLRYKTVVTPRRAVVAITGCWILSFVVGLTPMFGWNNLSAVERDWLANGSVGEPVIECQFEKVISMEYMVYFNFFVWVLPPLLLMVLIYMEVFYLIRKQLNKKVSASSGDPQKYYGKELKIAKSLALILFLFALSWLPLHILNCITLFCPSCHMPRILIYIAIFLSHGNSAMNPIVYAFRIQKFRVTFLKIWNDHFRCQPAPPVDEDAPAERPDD
Sequence of human Serotonin, 5-Hydroxytryptamine Receptor 7 (5HT7), HTR7 (gene 3363) (P34969 whole entry, looked up): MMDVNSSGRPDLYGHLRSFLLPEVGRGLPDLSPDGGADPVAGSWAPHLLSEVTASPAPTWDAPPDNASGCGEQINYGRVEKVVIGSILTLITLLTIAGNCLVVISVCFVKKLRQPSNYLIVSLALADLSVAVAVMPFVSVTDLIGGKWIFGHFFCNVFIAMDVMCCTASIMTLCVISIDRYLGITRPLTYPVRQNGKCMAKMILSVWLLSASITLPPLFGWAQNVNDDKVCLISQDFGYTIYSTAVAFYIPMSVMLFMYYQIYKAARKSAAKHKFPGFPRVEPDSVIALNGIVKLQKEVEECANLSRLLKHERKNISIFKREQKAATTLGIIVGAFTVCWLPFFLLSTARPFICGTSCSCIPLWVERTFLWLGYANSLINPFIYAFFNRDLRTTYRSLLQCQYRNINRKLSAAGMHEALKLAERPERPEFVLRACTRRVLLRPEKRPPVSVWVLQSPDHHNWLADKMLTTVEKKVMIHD
Sequence of guinea pig Opioid, Kappa 1 Receptor (OpiateK), OPRK1 (gene 100135587) (P41144 whole entry, looked up): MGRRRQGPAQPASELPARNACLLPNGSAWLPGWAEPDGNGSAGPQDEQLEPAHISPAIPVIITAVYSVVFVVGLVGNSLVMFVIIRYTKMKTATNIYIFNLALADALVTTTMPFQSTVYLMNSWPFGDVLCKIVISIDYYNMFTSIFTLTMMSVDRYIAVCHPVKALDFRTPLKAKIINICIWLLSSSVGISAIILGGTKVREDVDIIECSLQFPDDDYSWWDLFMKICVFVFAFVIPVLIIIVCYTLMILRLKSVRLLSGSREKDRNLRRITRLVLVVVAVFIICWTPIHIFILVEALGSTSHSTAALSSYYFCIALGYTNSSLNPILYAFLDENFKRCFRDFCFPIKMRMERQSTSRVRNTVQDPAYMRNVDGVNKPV
Sequence of human Serotonin, 5-Hydroxytryptamine Receptor 6 (5HT6), HTR6 (gene 3362) (P50406 whole entry, looked up): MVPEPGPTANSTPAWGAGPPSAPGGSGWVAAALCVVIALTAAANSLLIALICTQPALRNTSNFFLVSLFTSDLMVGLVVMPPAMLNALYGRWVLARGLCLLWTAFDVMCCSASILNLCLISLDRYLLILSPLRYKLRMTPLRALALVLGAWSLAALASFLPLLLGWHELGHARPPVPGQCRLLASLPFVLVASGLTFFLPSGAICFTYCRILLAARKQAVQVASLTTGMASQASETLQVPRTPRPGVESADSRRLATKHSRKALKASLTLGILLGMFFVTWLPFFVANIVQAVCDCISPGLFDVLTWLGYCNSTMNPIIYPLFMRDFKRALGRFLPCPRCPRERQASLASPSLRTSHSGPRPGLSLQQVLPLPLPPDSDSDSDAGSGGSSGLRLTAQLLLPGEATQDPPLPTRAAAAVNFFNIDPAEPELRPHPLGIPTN
Sequence of human Adenosine A1 Receptor (AdoRA1), ADORA1 (gene 134) (P30542 whole entry, looked up): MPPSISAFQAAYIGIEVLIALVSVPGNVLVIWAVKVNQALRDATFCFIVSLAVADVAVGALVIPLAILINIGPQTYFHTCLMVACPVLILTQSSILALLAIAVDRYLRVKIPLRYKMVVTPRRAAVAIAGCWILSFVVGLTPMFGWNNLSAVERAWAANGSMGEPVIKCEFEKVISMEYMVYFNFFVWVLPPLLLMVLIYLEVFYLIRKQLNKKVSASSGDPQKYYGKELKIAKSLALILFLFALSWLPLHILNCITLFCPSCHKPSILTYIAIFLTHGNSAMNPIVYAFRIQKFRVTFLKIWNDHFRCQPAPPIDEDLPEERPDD
Sequence of human Adenosine A2a Receptor (AdoRA2a), ADORA2A (gene 135) (P29274 whole entry, looked up): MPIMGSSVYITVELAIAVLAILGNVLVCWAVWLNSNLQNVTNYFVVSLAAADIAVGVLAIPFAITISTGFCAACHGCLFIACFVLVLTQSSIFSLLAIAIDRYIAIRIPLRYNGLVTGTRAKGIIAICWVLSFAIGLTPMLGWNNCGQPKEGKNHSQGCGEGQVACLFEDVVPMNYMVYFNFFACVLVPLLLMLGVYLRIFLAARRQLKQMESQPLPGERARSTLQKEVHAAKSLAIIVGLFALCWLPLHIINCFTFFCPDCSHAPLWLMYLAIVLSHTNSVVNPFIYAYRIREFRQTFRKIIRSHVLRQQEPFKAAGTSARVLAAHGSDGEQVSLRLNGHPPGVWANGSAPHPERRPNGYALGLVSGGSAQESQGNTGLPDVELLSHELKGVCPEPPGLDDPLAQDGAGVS

For the molecule `CN(C)CCCN1c2ccccc2Sc2ccc(Cl)cc21`, the result in [1] was inactive. Moreover, in experiment [2], the half-maximal activity concentration (AC50) (usually the concentration giving half of the maximal activity seen) is 10.1 µM (active).
Take `O=C1OC(c2ccc(O)cc2)(c2ccc(O)cc2)c2ccccc21`: the half-maximal activity concentration (AC50) was 4.09 µM (active) in experiment [2] and 1.03 µM (active) in experiment [3].
As to `CN(C)C(=O)NC1(c2ccccc2)CCN(CCC[C@]2(c3ccc(Cl)c(Cl)c3)CCCN(C(=O)c3ccccc3)C2)CC1`, the molecule was classed as inactive in experiment [4], in [5] and in experiment [6]. For the same molecule, the half-maximal activity concentration (AC50) in experiment [2] was 3.56 µM (active).
Consider `CC(C)(O)c1ccc(CNC(=O)c2cccnc2Oc2ccc(F)cc2)cc1`, for which the AC50 in [7] is 4.68 µM (active). For the same molecule, in experiment [2], the molecule was called inactive.
For the molecule `CCc1nc(N)nc(N)c1-c1ccc(Cl)cc1`, the AC50 in experiment [6] was 4.76 µM (active).
On to `C=CCCCCCCCCCCCC`, for which the molecule was called inactive in experiment [3].
Take `CO[C@@H]1COCC[C@@H]1N[C@@H]1CC[C@@](C(=O)N2CCc3ncc(C(F)(F)F)cc3C2)(C(C)C)C1`: the call in [1] was inactive.
As for `NC=O`, the result in [7] was inactive.
On to `COc1ccc(OC(F)(F)F)cc1CN[C@H]1CCCN[C@H]1c1ccccc1`, for which the half-maximal activity concentration (AC50) is 7.82 µM (active) in [1], 25 µM (active) in experiment [2] and 9.71 µM (active) in experiment [8].
As to `CSc1ccc(Oc2ccc(S(N)(=O)=O)cc2CN(C)C)cc1C`, the concentration at half-maximal activity (AC50) is 13.5 µM (active) in [2], 2.79 µM (active) in [8] and 12.5 µM (active) in [6].
Turning to `CCCCc1nc2cccnc2n1Cc1ccc(-c2ccccc2-c2nnn[nH]2)cc1`, the concentration at half-maximal activity (AC50) in experiment [7] was 10.9 µM (active); in [2] it was 10 µM (active).
Take `O=C(N[C@@H](c1ccccc1)[C@@H]1CCCCN1)c1cccc(C(F)(F)F)c1Cl`: the figures for the half-maximal activity concentration (AC50) in [2] and in experiment [6] were 0.641 µM (active) and 8.16 µM (active), respectively.
On to `O=C(O)CN(CC(=O)O)CC(=O)O`, for which the outcome in experiment [4] was inactive.
Turning to `CN(C)C(=O)NC1(c2ccccc2)CCN(CC[C@@]2(c3ccc(F)c(F)c3)CN(C(=O)c3ccccc3)CCO2)CC1`, the call in experiment [4] was inactive. Besides, the half-maximal activity concentration (AC50) in experiment [2] was 3.94 µM (active); in [9], 23.5 µM (active).
